# Assay results taken from PubChem BioAssay (NCATS).
# Records with an inconclusive call do not appear. Values without a mark were called inactive. Active and inactive are the calls of the source. Calls follow the shape of the dose curve; as a rule, active = well fitted inhibition curve with a large enough effect; inconclusive = small, poorly fitted or top-dose-only effect; inactive = flat fitted curve, though single readings scatter.
# Target: Calcium and integrin-binding protein 1 (Homo sapiens) (UniProt Q99828)
# Sequence (Q99828 whole entry, looked up): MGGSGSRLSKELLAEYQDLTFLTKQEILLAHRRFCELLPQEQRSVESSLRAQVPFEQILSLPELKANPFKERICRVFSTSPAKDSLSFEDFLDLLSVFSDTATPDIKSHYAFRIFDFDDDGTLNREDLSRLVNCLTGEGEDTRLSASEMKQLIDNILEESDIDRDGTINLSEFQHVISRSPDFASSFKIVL
# Assay: Primary qHTS for Identification of Calcium Integrin Binding Protein 1 (CIB1) Competitor (AID 1508620); also: top concentration of the series differs between compounds
# Details: CIB1-GST / FITC-alphaIIb peptide fluorescence polarization; series mostly up to 114 µM; activity change, negative = inhibition: at the top concentration
# Procedure, shortened: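 Fluorescence polarization competition: GST-tagged CIB1 (1 uM final) preincubated with compound 15 min at room temperature, then FITC-labelled alphaIIb peptide (100 nM final) added. After 15 min at room temperature, polarization read at Ex 480/Em 540.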
# % is scaled to controls: 0 for no effect and ±100 for the full control effect.
SMILES,"activity change, negative = inhibition [%]",Potency
Cc1cc2c(s1)c1cnn(Cc3cc(F)cc(F)c3F)c(=O)c1n2C,2.6,–
CCOC(=O)c1nn(-c2ccccc2)c(=O)c2c(N)sc(C)c12,-9.43,–
COc1ccccc1C1=Nn2c(nnc2-c2ccccc2O)SC1,-2.22,–
COc1ccc(C[C@@H](NS(=O)(=O)c2ccc(C(=O)O)cc2)C(=O)O)cc1,-5.33,–
C#CCCC(=O)Nc1sc2c(c1-c1nc3ccccc3s1)CCNC2,7.8,–
O=C(Cc1ccc(Cl)c(Cl)c1)Nc1ccc(S(=O)(=O)NCc2ccco2)cc1,0.307,–
Oc1ccc(COC2CCN(Cc3ccccc3)C2)c2cccnc12 (centres undefined),-15.8,–
Oc1ccc(CCc2ccccc2F)c2cccnc12,-6.05,–
c1ccc(-n2cc(-c3nnc4n3CCCCC4)c3ccccc32)cc1,-1.43,–
Cc1cc(C)nc(NC(=S)N2CCN(Cc3cccc4ccccc34)CC2)c1,-18.4,–
CC(C)c1cc(C(C)C)c(S(=O)(=O)Nc2cccc3cccnc23)c(C(C)C)c1,4.04,–
CN1CCN(Cc2cc(COCc3ccccc3)c3cccnc3c2O)CC1,-6.17,–
FC(F)(F)c1cccc(CSc2nc3ncc(Br)cc3[nH]2)c1,1.98,–
FC(F)(F)c1ccccc1-c1nccc(NCc2ccc(-c3cccnc3)cc2)n1,1.01,–
CN1CCN(c2cccc(Nc3nn4c(=O)c5ccc(F)cc5nc4s3)c2)CC1,-14.2,–
NC(=O)C1CCN(c2nc(-c3ccccc3C(F)(F)F)cs2)CC1,0.958,–
CC(=O)Nc1sc2c(c1-c1csc3ccccc13)CCNC2,12.3,–
COC(=O)c1cncc(NC(=O)c2cccs2)c1,-3.94,–
Cc1ccc(OCCn2c(CCNC(=O)c3ccc(Cl)cc3)nc3ccccc32)cc1,33,–
O=C(Nc1ccc(-c2nc3ccccc3[nH]2)cc1)c1ccc2cc[nH]c2c1,2.35,–

SMILES,"activity change, negative = inhibition [%]",Potency
CC(C)(C)OC(=O)NCCOCCOCCOc1cccc(-n2ncc3c2CCCC3NC(=O)c2ccccn2)c1 (centres undefined),-1.9,–
COc1ccc(C(=O)N(Cc2cccs2)Cc2cccs2)c(O)c1,-0.161,–
O=C(CNC(=O)c1ccccc1Cl)OC(C(=O)Nc1cc(C(F)(F)F)ccc1Cl)c1ccccc1 (centres undefined),3.67,–
CN(Cc1ccc(-c2ccccc2)cc1)c1nc(-c2ccccc2C(F)(F)F)nc2ccccc12,2.07,–
N#CN1CCC(NC(=O)c2cccc(C(F)(F)F)c2)CC1,-0.282,–
Cc1ccc(OCCn2c(CCNC(=O)c3cccc(N)c3)nc3ccccc32)cc1,-2,–
CN(C)c1cccc(-c2nc(N3CCC(C(N)=O)CC3)ncc2F)c1,2.2,–
CCCN1CCN(c2cccc(Nc3nn4c(=O)c5ccccc5nc4s3)c2)CC1,–,inactive
Cc1ccc(-c2nnc(N3CCC(C(N)=O)CC3)s2)cc1,4.74,–
Fc1cccc(CNc2ncnc3ccc(-c4cccnc4)cc23)c1,0.499,–
CC(=O)N(C(C)=O)n1c(C)nc2sc3c(c2c1=O)CCNC3,-1.44,–
COc1ccc(C(=O)N(Cc2ccco2)Cc2cccs2)c(O)c1,-9.63,–
COc1ccc(C2c3ccc(OCc4ccccc4)cc3Oc3ncn(CCN4CCOCC4)c(=N)c32)cc1OC (centres undefined),-0.183,–
CCc1ccc2oc(=O)cc(CN3CCN(c4ccccc4F)CC3)c2c1,1.55,–
COc1cccc(-c2nnc3n2N=C(c2cc(OC)ccc2OC)CS3)c1,0.905,–
Cc1ccc(C[C@@H](NS(=O)(=O)c2ccc(C(=O)O)cc2)C(=O)O)cc1,1.18,–
N#CN1CCC(NS(=O)(=O)c2ccc(C(F)(F)F)cc2)CC1,4.43,–
O=[S+]([O-])(Nc1ccc(-c2nc3ccccc3[nH]2)cc1)c1ccc2c(c1)OCO2,-18.4,–
Cc1ccc(OCCn2c(CCNC(=O)c3ccc(F)cc3F)nc3ccccc32)cc1,7.31,–
